# From PubChem BioAssay
# For some assays here: Potency and affinity values are given separately. Calls of active or inactive are those of the source. A call without a number means that no potency is given here. No rule for the calls is given here.
# Molecular target: Plasmodium falciparum protein kinase 6 (PK6, PF3D7_1337100) (UniProt Q8IDW1)
# Assay: PfPK6 kinase inhibitors, biochemical, TCAMS library (AID 1159586)
# Conditions: recombinant PfPK6, Kinase-Glo ATP depletion luminescence
# Plasmodium falciparum protein kinase 6 (PK6, PF3D7_1337100), sequence (Q8IDW1 1-305): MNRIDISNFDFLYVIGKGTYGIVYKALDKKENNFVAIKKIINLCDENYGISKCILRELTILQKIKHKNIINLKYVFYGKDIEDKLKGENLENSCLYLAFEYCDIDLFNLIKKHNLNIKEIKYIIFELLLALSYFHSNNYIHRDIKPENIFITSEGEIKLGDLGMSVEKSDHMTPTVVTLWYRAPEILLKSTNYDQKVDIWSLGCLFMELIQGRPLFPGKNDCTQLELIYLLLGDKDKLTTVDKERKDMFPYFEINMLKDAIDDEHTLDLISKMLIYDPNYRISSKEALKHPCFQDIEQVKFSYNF
row,Compound,outcome
1,O=C(Nc1ccc(Cl)cc1)Nc1cccc(-c2cccc(-c3nc4ccc(F)cc4[nH]3)c2)c1,inactive
2,c1cncc(CCNCc2cccc(-c3csc(-c4nc5ccccc5[nH]4)c3)c2)c1,inactive
3,COC(=O)c1cccc(NC(=O)NC2CCN(c3ccnc(NCc4ccc(F)cc4)n3)CC2)c1,inactive
4,Cc1cc(=O)c(-c2ccc(Oc3cccc(OC(F)(F)F)c3)cc2)c(C)[nH]1,inactive
5,COc1ccc(-c2csc(NC(=O)CCC(=O)O)n2)cc1OC,inactive
6,COc1nc2c(CCN3CC[C@H](NCc4cc(C#N)c5c(c4)CCO5)[C@H](O)C3)ccnc2cc1F,inactive
7,O=C(/C=C/c1ccc(Cl)c(Cl)c1)NCCCCCN1CCC(CCNC(=O)/C=C/c2ccccc2F)CC1,inactive
8,COc1ccc(NC(=O)Nc2ccc(-c3ccncc3)c(C(F)(F)F)c2)cc1N1CCN(C)CC1,inactive
9,CCOC(=O)c1cccc(N/C(N)=N/c2nc(C)cc(NCCc3ccccc3)n2)c1,inactive
10,CC(C)OC(=O)c1ccc(NC(=O)N[C@@H](Cc2ccc(O)cc2)C(=O)NC2C[C@H]3CC[C@@H](C2)N3Cc2ccccc2)cc1 (stereo not given in full),inactive
11,O=C(Nc1ccc(F)cc1)c1ccc(C(=O)NC2CCN(CC3CCCCC3)CC2)cc1,inactive
12,CC(C)C[C@H](NC(=O)c1cc2ccccc2s1)C(=O)N[C@H]1CCN(Cc2ccc(OC[C@@H]3CCCN3C)c(Cl)c2)C1,inactive
13,CC(C)Cn1c2ccccc2c2nc3nc(N)nc(N)c3nc21,inactive
14,O=C(/C=C/c1ccc(Cl)c(Cl)c1)NCCCCCN1CCC(NC(=O)c2ccc(F)cc2F)CC1,inactive
15,CN1CCCN(Cc2cccc(-c3cccc(NC(=O)c4cccc(Cl)c4)c3)c2)CC1,inactive
16,Cc1cc(C(=O)NCc2ccc(-c3c(C)noc3C)cc2)n(-c2ccc(Cl)cc2)n1,inactive
17,CC(=O)NCCNCc1cccc(C(=O)NCc2cccc(C(F)(F)F)c2)c1,inactive
18,CC(=NN=C(N)N)c1ccc2ccc3ccccc3c2c1,inactive
19,CCCNC(=O)Nc1cc2cc(-c3cccc(CN4CCCCC4)c3)ccc2n2c(C)nnc12,inactive
20,CC(CCc1ccccc1)NCC(O)c1ccc2c3c(cccc13)C(=O)N2C (stereo not given),inactive

row,Compound,outcome
1,Cc1cc2c(cc1C(F)(F)F)N(C(=O)Nc1cc(C(=O)NCCN(C)C)cc(C(F)(F)F)c1)CC2,inactive
2,CN1CCN(c2ccnc3ccc(NC(=O)Cc4ccc5ccccc5c4)cc23)CC1,inactive
3,N#Cc1ccc(CN2CCC(NC(=O)c3ccc(-c4nnc(-c5cccc6ccccc56)o4)cc3)CC2)cc1,inactive
4,COc1cc(Cc2cnc(N)nc2N)cc(OCCCCCC(=O)O)c1OC,inactive
5,COc1ccc(CNCc2cccc(-c3cccc(-c4nc5ccc(F)cc5[nH]4)c3)c2)cc1,inactive
6,CC(=O)Nc1cccc(CN(Cc2ccc(-c3ccc(CNCc4cccnc4)cn3)cc2)C(=O)Cc2cccnc2)c1,inactive
7,COc1ccc(NC(=O)Nc2cccc(-c3ccc(-c4nc5c(C)cccc5[nH]4)s3)c2)cc1,inactive
8,Cc1ccc(C2CCN(CCCCNC(=O)c3ccc(NC(=O)c4ccc(Cl)cc4)cc3)CC2)c(C)c1,inactive
9,COC(=O)c1cccc(NC(=O)NC2CCN(c3ccnc(Nc4ccc(F)cc4)n3)C2)c1 (stereo not given),inactive
10,Cc1nc2ccc3ccc(CN(C)c4ccc(C(=O)N[C@@H](CCC(=O)O)C(=O)O)cc4)cc3c2c(=O)[nH]1,inactive
11,COc1ccc2nccc([C@@H](O)CN3CCC(NCc4cc5sccc5nc4C(F)(F)F)CC3)c2c1,inactive
12,O=C(Nc1ccc(S(=O)(=O)N2CCOCC2)cc1)c1cc(-c2cc(Cl)ccc2O)n[nH]1,inactive
13,COc1ccc(S(=O)(=O)N2CCOCC2)cc1NC(=O)c1cc2ccccc2o1,inactive
14,CC1(C)N=C(N)N=C(N)N1OCCc1ccccc1,inactive
15,CCOC(=O)NC1=NC(C)(C)N(OCCCOc2cc(Cl)c(Cl)cc2Cl)C(NC(=O)OCC)=N1,inactive
16,N#Cc1ccc2[nH]cc(-c3cn4cc(SC5CCCC5)ccc4n3)c2c1,inactive
17,COc1ccc(C2CC(=O)C3=C(C2)NC(C)=C(C(=O)OC2CCCC2)C3c2cccc(O)c2)cc1 (stereo not given),inactive
18,O=C(C=Cc1ccc(Cl)c(Cl)c1)NCCCCCN1CCCC(CCCNC(=O)[C@@H]2C[C@H]2c2ccccc2)C1 (stereo not given in full),inactive
19,O=C(/C=C/c1ccc(Cl)c(Cl)c1)NCCCCCN1CCC(NC(=O)Nc2ccc(F)c(Cl)c2)CC1,inactive
20,COc1cc(NC(=O)Nc2ccc([N+](=O)[O-])cc2OC)c(OC)cc1Cl,inactive

# Molecular target: Protein kinase 7 (PK7), Plasmodium falciparum 3D7 (PF3D7_0213400) (UniProt Q7YTF7)
# Sequence (Q7YTF7 1-343): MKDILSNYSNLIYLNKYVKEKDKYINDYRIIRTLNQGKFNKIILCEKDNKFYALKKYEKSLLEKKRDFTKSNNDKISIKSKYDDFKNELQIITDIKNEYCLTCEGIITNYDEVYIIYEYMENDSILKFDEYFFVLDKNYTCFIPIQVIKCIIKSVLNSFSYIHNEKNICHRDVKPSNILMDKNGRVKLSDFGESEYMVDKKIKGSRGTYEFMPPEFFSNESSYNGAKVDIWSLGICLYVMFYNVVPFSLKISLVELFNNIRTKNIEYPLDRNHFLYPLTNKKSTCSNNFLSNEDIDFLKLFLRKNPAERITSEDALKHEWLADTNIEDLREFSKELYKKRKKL
# Assay: inhibition of Plasmodium PK7 catalytic activity – biochemical, TCAMS antimalarial set, Kinase-Glo luminescence (AID 1159587)
# Conditions: recombinant PfPK7, Kinase-Glo ATP depletion luminescence
row,Compound,outcome
1,O=C(Nc1ccc(Cl)cc1)Nc1cccc(-c2cccc(-c3nc4ccc(F)cc4[nH]3)c2)c1,inactive
2,c1cncc(CCNCc2cccc(-c3csc(-c4nc5ccccc5[nH]4)c3)c2)c1,inactive
3,COC(=O)c1cccc(NC(=O)NC2CCN(c3ccnc(NCc4ccc(F)cc4)n3)CC2)c1,inactive
4,Cc1cc(=O)c(-c2ccc(Oc3cccc(OC(F)(F)F)c3)cc2)c(C)[nH]1,inactive
5,COc1ccc(-c2csc(NC(=O)CCC(=O)O)n2)cc1OC,inactive
6,COc1nc2c(CCN3CC[C@H](NCc4cc(C#N)c5c(c4)CCO5)[C@H](O)C3)ccnc2cc1F,inactive
7,O=C(/C=C/c1ccc(Cl)c(Cl)c1)NCCCCCN1CCC(CCNC(=O)/C=C/c2ccccc2F)CC1,inactive
8,COc1ccc(NC(=O)Nc2ccc(-c3ccncc3)c(C(F)(F)F)c2)cc1N1CCN(C)CC1,inactive
9,CCOC(=O)c1cccc(N/C(N)=N/c2nc(C)cc(NCCc3ccccc3)n2)c1,inactive
10,CC(C)OC(=O)c1ccc(NC(=O)N[C@@H](Cc2ccc(O)cc2)C(=O)NC2C[C@H]3CC[C@@H](C2)N3Cc2ccccc2)cc1 (stereo not given in full),inactive
11,O=C(Nc1ccc(F)cc1)c1ccc(C(=O)NC2CCN(CC3CCCCC3)CC2)cc1,inactive
12,CC(C)C[C@H](NC(=O)c1cc2ccccc2s1)C(=O)N[C@H]1CCN(Cc2ccc(OC[C@@H]3CCCN3C)c(Cl)c2)C1,inactive
13,CC(C)Cn1c2ccccc2c2nc3nc(N)nc(N)c3nc21,inactive
14,O=C(/C=C/c1ccc(Cl)c(Cl)c1)NCCCCCN1CCC(NC(=O)c2ccc(F)cc2F)CC1,inactive
15,CN1CCCN(Cc2cccc(-c3cccc(NC(=O)c4cccc(Cl)c4)c3)c2)CC1,inactive
16,Cc1cc(C(=O)NCc2ccc(-c3c(C)noc3C)cc2)n(-c2ccc(Cl)cc2)n1,inactive
17,CC(=O)NCCNCc1cccc(C(=O)NCc2cccc(C(F)(F)F)c2)c1,inactive
18,CC(=NN=C(N)N)c1ccc2ccc3ccccc3c2c1,inactive
19,CCCNC(=O)Nc1cc2cc(-c3cccc(CN4CCCCC4)c3)ccc2n2c(C)nnc12,inactive
20,CC(CCc1ccccc1)NCC(O)c1ccc2c3c(cccc13)C(=O)N2C (stereo not given),inactive

row,Compound,outcome
1,Cc1cc2c(cc1C(F)(F)F)N(C(=O)Nc1cc(C(=O)NCCN(C)C)cc(C(F)(F)F)c1)CC2,inactive
2,CN1CCN(c2ccnc3ccc(NC(=O)Cc4ccc5ccccc5c4)cc23)CC1,inactive
3,N#Cc1ccc(CN2CCC(NC(=O)c3ccc(-c4nnc(-c5cccc6ccccc56)o4)cc3)CC2)cc1,inactive
4,COc1cc(Cc2cnc(N)nc2N)cc(OCCCCCC(=O)O)c1OC,inactive
5,COc1ccc(CNCc2cccc(-c3cccc(-c4nc5ccc(F)cc5[nH]4)c3)c2)cc1,inactive
6,CC(=O)Nc1cccc(CN(Cc2ccc(-c3ccc(CNCc4cccnc4)cn3)cc2)C(=O)Cc2cccnc2)c1,inactive
7,COc1ccc(NC(=O)Nc2cccc(-c3ccc(-c4nc5c(C)cccc5[nH]4)s3)c2)cc1,inactive
8,Cc1ccc(C2CCN(CCCCNC(=O)c3ccc(NC(=O)c4ccc(Cl)cc4)cc3)CC2)c(C)c1,inactive
9,COC(=O)c1cccc(NC(=O)NC2CCN(c3ccnc(Nc4ccc(F)cc4)n3)C2)c1 (stereo not given),inactive
10,Cc1nc2ccc3ccc(CN(C)c4ccc(C(=O)N[C@@H](CCC(=O)O)C(=O)O)cc4)cc3c2c(=O)[nH]1,inactive
11,COc1ccc2nccc([C@@H](O)CN3CCC(NCc4cc5sccc5nc4C(F)(F)F)CC3)c2c1,inactive
12,O=C(Nc1ccc(S(=O)(=O)N2CCOCC2)cc1)c1cc(-c2cc(Cl)ccc2O)n[nH]1,inactive
13,COc1ccc(S(=O)(=O)N2CCOCC2)cc1NC(=O)c1cc2ccccc2o1,inactive
14,CC1(C)N=C(N)N=C(N)N1OCCc1ccccc1,inactive
15,CCOC(=O)NC1=NC(C)(C)N(OCCCOc2cc(Cl)c(Cl)cc2Cl)C(NC(=O)OCC)=N1,inactive
16,N#Cc1ccc2[nH]cc(-c3cn4cc(SC5CCCC5)ccc4n3)c2c1,inactive
17,COc1ccc(C2CC(=O)C3=C(C2)NC(C)=C(C(=O)OC2CCCC2)C3c2cccc(O)c2)cc1 (stereo not given),inactive
18,O=C(C=Cc1ccc(Cl)c(Cl)c1)NCCCCCN1CCCC(CCCNC(=O)[C@@H]2C[C@H]2c2ccccc2)C1 (stereo not given in full),inactive
19,O=C(/C=C/c1ccc(Cl)c(Cl)c1)NCCCCCN1CCC(NC(=O)Nc2ccc(F)c(Cl)c2)CC1,inactive
20,COc1cc(NC(=O)Nc2ccc([N+](=O)[O-])cc2OC)c(OC)cc1Cl,inactive
